Laboratory results published in PubChem BioAssay AID623911 (Vanderbilt High Throughput Screening Facility, 2012).
The campaign covered roughly 2,100 compounds. About 770 (37%) were called active.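 The calls were made as follows: active = by-eye trace score of 1 for enhancers or -1 for inhibitors, so actives lie on both sides (some results past the limit were not filed as active); inactive = score 0, or 3 fluorescent, or 4 baseline rise.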 Some of the results follow.

biological target: G protein-activated inward rectifier potassium channel 2 (Homo sapiens) + G protein-activated inward rectifier potassium channel 1 (Homo sapiens) (UniProt P48051+P48549); test: GIRK1/2 thallium flux modulators, retest, confirmation, cell-based, HEK293 rmGlu8/hGIRK1/2, FluoZin-2 (AID 623911); conditions: HEK293 rmGlu8/hGIRK1/2, thallium flux FluoZin-2; actives lie on both sides; glutamate co-added at its EC20 level
Sequence (P48051 whole entry, looked up): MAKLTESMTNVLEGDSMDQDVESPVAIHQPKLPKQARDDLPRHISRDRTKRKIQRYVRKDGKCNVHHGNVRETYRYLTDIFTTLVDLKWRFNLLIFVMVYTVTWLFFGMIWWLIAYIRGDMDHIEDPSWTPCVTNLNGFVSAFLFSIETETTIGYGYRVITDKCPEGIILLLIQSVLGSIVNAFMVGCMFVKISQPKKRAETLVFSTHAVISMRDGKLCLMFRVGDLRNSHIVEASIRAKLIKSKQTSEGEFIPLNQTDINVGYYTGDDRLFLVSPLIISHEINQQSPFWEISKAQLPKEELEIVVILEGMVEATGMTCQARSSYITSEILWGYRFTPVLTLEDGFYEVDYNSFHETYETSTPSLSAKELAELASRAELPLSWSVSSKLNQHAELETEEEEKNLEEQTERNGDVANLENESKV
Sequence (P48549 whole entry, looked up): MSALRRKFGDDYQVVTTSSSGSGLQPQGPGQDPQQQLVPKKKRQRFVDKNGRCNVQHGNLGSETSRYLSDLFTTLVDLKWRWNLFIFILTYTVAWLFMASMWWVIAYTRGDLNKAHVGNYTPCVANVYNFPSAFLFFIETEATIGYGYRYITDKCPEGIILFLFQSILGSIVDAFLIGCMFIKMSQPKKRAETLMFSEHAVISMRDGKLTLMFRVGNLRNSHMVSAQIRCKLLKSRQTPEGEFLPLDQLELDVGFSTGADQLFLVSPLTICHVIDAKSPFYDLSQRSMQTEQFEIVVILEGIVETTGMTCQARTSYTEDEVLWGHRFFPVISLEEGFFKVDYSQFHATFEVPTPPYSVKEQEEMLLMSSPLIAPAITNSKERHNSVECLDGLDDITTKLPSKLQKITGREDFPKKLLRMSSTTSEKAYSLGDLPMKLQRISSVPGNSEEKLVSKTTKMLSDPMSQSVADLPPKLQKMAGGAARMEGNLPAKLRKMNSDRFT

Manual score, inactive:
COc1cc(NC(=O)CS(=O)(=O)c2ccc(C)cc2)cc(OC)c1OC 0, CN(C)CCCN1C(=O)c2oc3ccccc3c(=O)c2C1c1cccs1 (configuration not stated) 0, COc1cccc(CNCCNC(=O)c2ccco2)c1OC 0, Cc1ccc(S(=O)(=O)CC(=O)Nc2ccc(S(=O)(=O)Nc3onc(C)c3C)cc2)cc1 -0.5, CCCCCn1nc(-c2ccccc2)c2nc3ccccc3nc21 3, O=C(Nc1nnc(-c2ccc(Cl)cc2)o1)c1ccc(N2C(=O)CCC2=O)cc1 0, COc1ccccc1NC(=O)c1ccc(S(=O)(=O)N2CCCC2)cc1 0, O=C(NC(=S)Nc1ccc(N2CCOCC2)cc1)c1cccc(Cl)c1 0.5, CC(Nc1ccc(Br)cn1)c1cc(Cl)ccc1O (configuration not stated) 0, O=S(=O)(Nc1ccccc1N1CCCCC1)c1ccc(Cl)s1 0, CCCCn1c(-c2ccc(Cl)cc2)nc2c(=O)n(C)c(=O)[nH]c21 0, COc1ccc(OC)c(C2C(C(=O)c3cc4ccccc4o3)=C(O)C(=O)N2c2cc(C)on2)c1 (configuration not stated) 0, COC(=O)c1ccc(N2C(=O)CC(Sc3n[nH]c(C)n3)C2=O)cc1 (configuration not stated) 0, Oc1[nH]c2ccccc2c1N=NC(=S)NCCc1ccccc1 0, O=C(CSCC(=O)N1CCCCC1)Nc1nc(-c2ccc(Cl)s2)cs1 0, Cn1cccc1/C=N/n1c(-c2ccc(C(C)(C)C)cc2)n[nH]c1=S 0, Clc1ccccc1-c1nnc2sc(-c3ccccn3)nn12 0.5, COc1ccc(NC(=S)Nc2ccc(OCc3ccccc3)cc2)cc1OC 0, Cc1ccc(OCC(=O)N/N=C/c2cccn2C)cc1 0, COc1cccc(NC(=O)C(Sc2nc3ccccc3c(=O)n2CC(C)C)c2ccccc2)c1 (configuration not stated) 0, COc1ccc(-c2ccnc3nc(Sc4ncc(C(F)(F)F)cc4Cl)nn23)cc1 0.5, Cc1ccc2cccc(NC(=S)NC(=O)c3ccn(C)n3)c2n1 0, CC(C)(C)c1ccc(-c2n[nH]c(=S)n2C2CCCC2)cc1 0, CC(C)NC(=O)/C(=C/c1ccco1)c1ccccc1 0, CCNS(=O)(=O)c1cc(S(C)(=O)=O)ccc1Cl 0, CN1C=CC2=C(C#N)C(N)C(C#N)(C#N)[C@H](c3ccccc3)[C@H]2C1 (some centres not stated) 1.5, CCCC(=O)Nc1ccccc1N1CCN(C(=O)c2ccccc2)CC1 -0.5, CCC(C)NC(=O)CSc1nc2ccccc2c(=O)n1Cc1ccc(OC)cc1 (configuration not stated) 0, COCCN(C(=O)Cc1cccs1)C(C(=O)NCc1ccc(OC)cc1)c1ccccc1 (configuration not stated) 0, CC(C)(C)S(=O)(=O)c1ccc(S(=O)(=O)C(C)(C)C)s1 0, CC(C)C(=O)Nc1cccc(NC(=O)c2cc3ccccc3o2)c1 0, C/C(=N\NC(=S)NCCc1ccccc1)c1ccc(C)cc1 0, O=[n+]1cc(-c2ccccc2)n([O-])c2c1CCC2 0, CN1C(=O)C2(C(C#N)=C(N)N(c3cc(Cl)cc(Cl)c3)C3=C2C(=O)CCC3)c2ccccc21 (configuration not stated) 0, COc1ccc(-n2nnnc2SCC(=O)N2CCOCC2)cc1 -0.5, C/C(N)=C(/C#N)C(=O)CSc1nc2cc(Cl)ccc2c(=O)n1-c1ccc(C)cc1 0, O=C(CSCc1ccc(Br)cc1)N=Nc1c(O)[nH]c2ccccc12 0, C=CCOc1cccc(C2C(C(=O)c3ccc(C)o3)=C(O)C(=O)N2c2nccs2)c1 (configuration not stated) 3, COc1ccccc1N(C)S(=O)(=O)c1ccc(C(=O)N(CC(N)=O)C(C)C)cc1 0, COCc1nnc(NC(=O)C(C)C)s1 0, COc1cc(/C=C2\S/C(=N/S(=O)(=O)c3ccc(C)cc3)NC2=O)c([N+](=O)[O-])cc1OC 0, Cc1nc2c(-c3ccccc3)c(C)[nH]n2c(=O)c1Cl 0, c1ccc2c(Nc3nnc(-c4ccncc4)s3)cccc2c1 0, Cc1[nH]n(-c2ccc(F)cc2)c(=O)c1/C=N/c1sc2c(c1C#N)CCCC2 3, CC1CCC(n2c(=S)[nH]c3ccccc3c2=O)CC1 (configuration not stated) 0.5, O=C(Nc1ccc(OCC(=O)N2CCC(Cc3ccccc3)CC2)cc1)c1ccco1 0, COc1ccc2nc(N=Nc3ccc(O)c4ccccc34)sc2c1 0, c1ccc(-c2nnc3ccc(N4CCCC4)nn23)cc1 0, CCOC(=O)C1=C(O)C(=O)N(c2ccc(S(N)(=O)=O)cc2)C1c1ccccc1 (configuration not stated) 0, Cc1ccc(C(=O)CC(=O)c2cc(Cl)ccc2O)cc1 0, Cc1ccc(NC(=O)c2cc(NC(=O)CCC(=O)O)ccc2N2CCCCC2)cc1 0, O=C(CSc1nc2ccc(Cl)cc2[nH]1)Nc1ccc2c(c1)CCC2 0, O=C(Cc1ccccc1)Nc1nc(=O)c2ccccc2s1 0, Cc1cc(C)c(NC(=O)/C(=C/c2ccco2)c2ccccc2)c(C)c1 0, Cc1cc(C)c2c(c1)/C(=N/NC(=S)Nc1ccc(F)cc1)CCC2 0, Cc1cccc(CSc2cccc3cccnc23)c1 0, C=CCOc1cccc(C2/C(=C(/O)c3ccc(C)cc3)C(=O)C(=O)N2CCN2CCOCC2)c1 (configuration not stated) 0, O=C(NC(=S)Nc1cc([N+](=O)[O-])ccc1Cl)c1ccccc1 0, Cc1c(Cl)cccc1NC(=S)/C(=C(\[O-])c1ccc(Cl)s1)[n+]1ccccc1 0, COc1ccc(N(CC(=O)NCCSc2ccccn2)S(C)(=O)=O)cc1Cl 0, O=c1c2ccccc2nc(-c2ccccc2)n1/N=C/c1ccc([N+](=O)[O-])cc1 0, S=c1[nH]nc(-c2ccco2)n1/N=C/c1cccc(Cl)c1Cl 0, CCN1CCN(c2ccc(NC(=O)CCc3c(C)nc4c(-c5ccccc5)c(C)nn4c3C)cc2)CC1 0, Cc1ccc(OCC(=O)NC(=S)Nc2cccc(C)n2)cc1 0, CC(C)CN(C(=O)COC(=O)Cc1n[nH]c(=O)c2ccccc12)C1CCS(=O)(=O)C1 (configuration not stated) 0, Nc1nc2n(n1)C(c1cccs1)CC(c1ccc(F)cc1)N2 (configuration not stated) 0

Manual score, active:
C=CCN(CC=C)C(=S)NC(=O)c1ccc([N+](=O)[O-])cc1 1, CCN1CCCC1CNC(=O)CSCc1nc(-c2ccccc2C)oc1C (configuration not stated) -1, CCCCn1c(=N)n(CC(O)COc2cccc(C)c2)c2ccccc21 (configuration not stated) -1, OC(CN1C2=NCCCN2c2ccccc21)c1ccc(Br)cc1 (configuration not stated) -1, Cc1ccccc1CNS(=O)(=O)c1ccc2c(c1)OCCO2 -1, O=C(Nc1ccc2c(c1)OCCO2)NC12CC3CC(CC(C3)C1)C2 1, Cc1ccc2c(Cl)cc(Cl)c(OCC(=O)NCc3ccco3)c2n1 1, Cc1onc(-c2ccccc2)c1C(=O)NC(=S)Nc1sc2c(c1C#N)CCCC2 1, CCn1nc(C(=O)OCC(=O)N2CCc3ccccc32)c2ccccc2c1=O -1, CN(C)c1nc2ccccc2c(N)c1-c1ccccc1 -1, CCOC(=O)c1ccccc1NC(=O)CSc1nnc(Cc2cccn2C)n1-c1ccc(F)cc1 -1, CCOC(=O)C(Cc1ccccc1)NC(=O)Cn1nnc(-c2ccccc2)n1 (configuration not stated) 1, COc1ccc(/C=C/C(=O)c2cc(Br)ccc(=O)c2O)cc1 1, O=C(c1ccccc1CCc1ccccc1)N1CCN(c2ccccn2)CC1 -1, CCCCOc1ccc(C(=O)OC2CC(C)N(C)CC2C)cc1 (configuration not stated) -1, Clc1ccc2c(c1)-c1nnc(Br)n1-c1ccccc1S2 -1, CCC(=O)N1CCN(c2ccccc2NC(=O)COc2cccc(C)c2)CC1 -1, CC(C)c1nc(N2CCN(C(=O)c3ccccc3)CC2)c(C#N)c2c1COC(C)(C)C2 -1, CCOC(=O)Cc1csc(NC(=S)NC(=O)C(C)(C)C)n1 1, Fc1ccc(CSc2nc3ccccc3[nH]2)c2ccccc12 1, O=C(Cc1ccccc1)N/N=C/c1cccn1-c1ccc([N+](=O)[O-])cc1 1, CCOc1ccc(NC(=O)Nc2cccs2)cc1 1, S=c1nc(-c2ccc(Br)cc2)oc2c1CCCC2 1, N=c1c(C(=O)NCc2ccco2)cc2c(=O)n3ccccc3nc2n1CCc1ccccc1 -1, C=CCNc1nc(N2CCCC2)nc2ccccc12 -1, CCOC(=O)CSc1nc2c(sc3ccccc32)c(=O)n1CCCN1CCOCC1 -1, O=C(c1ccco1)N1CCN(c2ncnc3scc(-c4cccs4)c23)CC1 -1, C=CCNC(=S)Nc1nc2c(cc1C(=O)OCC)CCCC2 1, Fc1ccc(/C=N/n2c(-c3cccs3)n[nH]c2=S)cc1 1, C/C(=N\NC(=S)NC(C)C)c1ccc(Cl)s1 1, O=C(Nc1ccccc1)Nc1nccs1 1, CCC(/C=N/NC(=O)C1COc2ccccc2O1)CC (configuration not stated) 1, N#C/C(=N\Nc1ccc(Cl)cc1)C(=O)c1ccccc1 -1, CN1CCN(c2ccccc2NS(=O)(=O)c2ccc3c(c2)CCN3C(=O)C2CCC2)CC1 -1, COc1ccc2nc(/N=C/c3c(C)[nH]n(-c4ccc(C)cc4)c3=O)sc2c1 1, Cc1cc(C)cc(NC(=O)Cn2cc3c(n2)CCCCC3)c1 1, S=c1[nH]nc(-c2ccccn2)n1/N=C/c1ccc(Br)s1 1, CCN(CC)CCN(CC)Cc1ccccc1Br -1, Cc1cccc(NC(=S)N/C(=N/S(=O)(=O)c2ccccc2)c2ccccc2)c1 1, CN(CCNC(=O)c1cc2c(=O)n(C)c3ccccc3c2n1C)Cc1ccccc1 -1, Cc1ccccc1C(=O)NNC(=S)NC(=O)COc1ccccc1 1
